# Reference: publication PMC7862700, “An all-to-all approach to the identification of sequence-specific readers for epigenetic DNA modifications on cytosine”
# What was measured:
# Test in all cases: DAPPL (digital affinity profiling via proximity ligation, sequencing); 10 mM Tris-HCl pH 7.5, 50 mM NaCl, 1 mM DTT, 4% glycerol, room temperature, 30 min; GST-TFs on glutathione beads, 16-mer random dsDNA library, 0.1% formaldehyde crosslink after washing; high values mean tight binding
# [1] = target: T1, FEV (Homo sapiens, UniProt Q99581 1-238); settings: protein: recombinant; tags: N-terminal GST; dsDNA, one strand shown
# T1 sequence: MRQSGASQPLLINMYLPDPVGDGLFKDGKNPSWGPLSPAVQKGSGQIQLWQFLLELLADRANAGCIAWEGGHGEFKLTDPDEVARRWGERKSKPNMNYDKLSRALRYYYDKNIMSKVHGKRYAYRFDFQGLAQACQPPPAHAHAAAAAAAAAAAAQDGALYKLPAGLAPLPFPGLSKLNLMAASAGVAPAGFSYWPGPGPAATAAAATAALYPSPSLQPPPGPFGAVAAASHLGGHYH
# Summary of the method: (§1)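 Binding signal is each hexamer's read frequency for a factor divided by its frequency in the tag-only sample. The factors were GST-fused human transcription factors from yeast, captured on glutathione beads, DNA-barcoded and pooled with that sample. Pools were incubated with 200 nmole of a random double-stranded 16-mer DNA library in Tris/NaCl/DTT/glycerol buffer at room temperature for 30 min, then washed, crosslinked with 0.1% formaldehyde, proximity-ligated with BsaI/T4 ligase (1 h, 37 °C), PCR-amplified and sequenced on an Illumina NextSeq500.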
# [2] = target: ETV5 (Homo sapiens, UniProt P41161 1-510); settings: protein: recombinant; tags: N-terminal GST; dsDNA, one strand shown
# Summary of the method: as §1
# [3] = target: HSF1 (Homo sapiens, UniProt Q00613 1-529); settings: protein: recombinant; tags: N-terminal GST; chain copies: 3; dsDNA, one strand shown
# Summary of the method: as §1
# [4] = target: T2, SPIC (Homo sapiens, UniProt Q8N5J4 1-248); settings: protein: recombinant; tags: N-terminal GST; dsDNA, one strand shown
# T2 sequence: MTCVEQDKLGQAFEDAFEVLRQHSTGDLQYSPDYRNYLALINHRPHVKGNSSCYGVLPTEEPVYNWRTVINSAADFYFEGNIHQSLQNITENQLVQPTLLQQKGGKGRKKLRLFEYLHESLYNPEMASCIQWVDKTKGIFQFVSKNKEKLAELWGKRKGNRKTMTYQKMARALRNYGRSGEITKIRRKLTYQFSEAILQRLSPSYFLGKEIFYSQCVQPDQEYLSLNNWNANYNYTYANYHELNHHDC
# Summary of the method: as §1
# [5] = target: ELF4 (Homo sapiens, UniProt Q99607 1-663); settings: protein: recombinant; tags: N-terminal GST; dsDNA, one strand shown
# Summary of the method: as §1
# [6] = target: T3, ELK4 (Homo sapiens, UniProt P28324-2 1-405); settings: protein: recombinant; tags: N-terminal GST; dsDNA, one strand shown
# T3 sequence: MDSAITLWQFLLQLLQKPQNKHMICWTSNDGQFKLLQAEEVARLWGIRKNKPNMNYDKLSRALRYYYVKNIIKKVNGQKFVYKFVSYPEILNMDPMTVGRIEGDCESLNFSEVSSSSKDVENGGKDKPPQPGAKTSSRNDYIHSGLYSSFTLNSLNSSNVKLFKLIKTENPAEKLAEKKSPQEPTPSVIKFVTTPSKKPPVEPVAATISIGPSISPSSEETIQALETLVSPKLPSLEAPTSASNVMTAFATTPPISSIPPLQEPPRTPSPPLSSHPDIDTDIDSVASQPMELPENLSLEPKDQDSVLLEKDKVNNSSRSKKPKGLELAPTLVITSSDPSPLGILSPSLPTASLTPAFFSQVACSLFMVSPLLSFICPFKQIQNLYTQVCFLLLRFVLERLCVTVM
# Summary of the method: as §1
# [7] = target: T4, ETV2 (Homo sapiens, UniProt O00321 1-342); settings: protein: recombinant; tags: N-terminal GST; dsDNA, one strand shown
# T4 sequence: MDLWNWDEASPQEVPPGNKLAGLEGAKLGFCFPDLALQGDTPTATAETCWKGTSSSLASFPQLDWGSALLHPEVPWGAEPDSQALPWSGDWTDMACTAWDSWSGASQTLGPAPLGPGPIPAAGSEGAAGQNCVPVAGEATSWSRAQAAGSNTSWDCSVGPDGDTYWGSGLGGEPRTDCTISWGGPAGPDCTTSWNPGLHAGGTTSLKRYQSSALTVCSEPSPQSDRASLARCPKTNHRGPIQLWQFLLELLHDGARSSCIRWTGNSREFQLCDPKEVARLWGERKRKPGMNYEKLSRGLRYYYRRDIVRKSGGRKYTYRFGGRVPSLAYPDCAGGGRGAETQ
# Summary of the method: as §1
# [8] = target: T5, ELF3 (Homo sapiens, UniProt P78545 1-371); settings: protein: recombinant; tags: N-terminal GST; dsDNA, one strand shown
# T5 sequence: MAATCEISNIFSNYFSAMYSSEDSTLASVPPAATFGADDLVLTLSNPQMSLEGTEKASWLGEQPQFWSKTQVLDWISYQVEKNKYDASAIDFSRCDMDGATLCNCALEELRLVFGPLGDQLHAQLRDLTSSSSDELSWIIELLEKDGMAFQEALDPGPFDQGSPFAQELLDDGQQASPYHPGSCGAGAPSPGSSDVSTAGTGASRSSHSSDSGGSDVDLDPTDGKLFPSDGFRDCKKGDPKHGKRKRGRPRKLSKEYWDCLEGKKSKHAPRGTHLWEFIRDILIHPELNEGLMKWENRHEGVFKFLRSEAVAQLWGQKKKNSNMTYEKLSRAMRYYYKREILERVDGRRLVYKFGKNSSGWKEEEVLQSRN
# Summary of the method: as §1
# [9] = target: CRX (Homo sapiens, UniProt O43186 1-299); settings: protein: recombinant; tags: N-terminal GST; dsDNA, one strand shown
# Summary of the method: as §1
# [10] = target: ETV1 (Homo sapiens, UniProt P50549 1-477); settings: protein: recombinant; tags: N-terminal GST; dsDNA, one strand shown
# Summary of the method: as §1
# [11] = target: T6, ERF (Homo sapiens, UniProt P50548 1-548); settings: protein: recombinant; tags: N-terminal GST; dsDNA, one strand shown
# T6 sequence: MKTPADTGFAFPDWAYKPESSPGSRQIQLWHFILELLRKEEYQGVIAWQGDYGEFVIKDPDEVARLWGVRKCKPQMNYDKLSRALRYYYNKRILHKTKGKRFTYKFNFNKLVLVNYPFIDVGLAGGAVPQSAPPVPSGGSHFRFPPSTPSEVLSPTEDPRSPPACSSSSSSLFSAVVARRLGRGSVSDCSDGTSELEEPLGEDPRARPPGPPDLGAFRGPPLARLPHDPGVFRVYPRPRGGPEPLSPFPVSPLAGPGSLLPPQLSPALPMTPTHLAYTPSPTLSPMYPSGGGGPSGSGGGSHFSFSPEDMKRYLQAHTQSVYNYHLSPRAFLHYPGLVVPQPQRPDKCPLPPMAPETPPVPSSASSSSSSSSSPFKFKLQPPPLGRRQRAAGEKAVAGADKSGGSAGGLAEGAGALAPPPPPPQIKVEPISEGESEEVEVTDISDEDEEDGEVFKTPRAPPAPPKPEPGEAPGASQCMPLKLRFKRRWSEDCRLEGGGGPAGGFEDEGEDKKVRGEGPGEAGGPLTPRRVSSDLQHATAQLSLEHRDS
# Summary of the method: as §1
# [12] = target: T7, ETV3L (Homo sapiens, UniProt Q6ZN32 1-361); settings: protein: recombinant; tags: N-terminal GST; dsDNA, one strand shown
# T7 sequence: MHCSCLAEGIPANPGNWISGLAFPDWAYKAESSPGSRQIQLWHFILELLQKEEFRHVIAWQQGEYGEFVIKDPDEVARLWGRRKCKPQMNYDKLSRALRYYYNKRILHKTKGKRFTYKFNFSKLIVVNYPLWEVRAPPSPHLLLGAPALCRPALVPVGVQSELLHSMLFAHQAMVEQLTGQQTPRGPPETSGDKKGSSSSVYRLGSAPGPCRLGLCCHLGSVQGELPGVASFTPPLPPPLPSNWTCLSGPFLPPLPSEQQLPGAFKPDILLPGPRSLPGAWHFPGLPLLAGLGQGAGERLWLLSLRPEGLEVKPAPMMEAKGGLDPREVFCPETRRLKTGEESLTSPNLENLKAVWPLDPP
# Summary of the method: as §1
# [13] = target: T8, ETS2 (Homo sapiens, UniProt P15036 1-469); settings: protein: recombinant; tags: N-terminal GST; dsDNA, one strand shown
# T8 sequence: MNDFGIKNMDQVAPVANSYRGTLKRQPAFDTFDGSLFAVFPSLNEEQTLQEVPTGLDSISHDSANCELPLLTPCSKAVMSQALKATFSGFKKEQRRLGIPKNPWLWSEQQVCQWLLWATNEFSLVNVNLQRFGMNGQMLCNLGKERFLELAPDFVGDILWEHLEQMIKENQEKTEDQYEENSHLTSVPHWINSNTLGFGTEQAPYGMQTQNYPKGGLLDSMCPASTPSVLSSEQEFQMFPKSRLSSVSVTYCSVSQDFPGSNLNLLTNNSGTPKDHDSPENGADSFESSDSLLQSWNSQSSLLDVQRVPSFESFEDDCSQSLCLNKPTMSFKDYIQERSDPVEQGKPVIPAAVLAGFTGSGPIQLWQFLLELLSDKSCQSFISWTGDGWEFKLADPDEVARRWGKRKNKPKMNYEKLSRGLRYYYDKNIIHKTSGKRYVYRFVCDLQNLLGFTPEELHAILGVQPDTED
# Summary of the method: as §1
# [14] = target: T9, SPDEF (Homo sapiens, UniProt O95238 1-335); settings: protein: recombinant; tags: N-terminal GST; dsDNA, one strand shown
# T9 sequence: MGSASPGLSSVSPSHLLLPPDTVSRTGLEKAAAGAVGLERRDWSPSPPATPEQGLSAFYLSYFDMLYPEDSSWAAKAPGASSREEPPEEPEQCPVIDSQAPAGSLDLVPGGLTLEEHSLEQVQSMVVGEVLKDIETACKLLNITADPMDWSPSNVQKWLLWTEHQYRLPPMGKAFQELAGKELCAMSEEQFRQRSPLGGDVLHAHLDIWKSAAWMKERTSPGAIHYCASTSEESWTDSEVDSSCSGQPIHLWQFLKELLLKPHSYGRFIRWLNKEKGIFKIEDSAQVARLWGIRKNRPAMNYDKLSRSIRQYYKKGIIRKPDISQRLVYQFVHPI
# Summary of the method: as §1
# [15] = target: T10, ETV7 (Homo sapiens, UniProt Q9Y603 1-341); settings: protein: recombinant; tags: N-terminal GST; dsDNA, one strand shown
# T10 sequence: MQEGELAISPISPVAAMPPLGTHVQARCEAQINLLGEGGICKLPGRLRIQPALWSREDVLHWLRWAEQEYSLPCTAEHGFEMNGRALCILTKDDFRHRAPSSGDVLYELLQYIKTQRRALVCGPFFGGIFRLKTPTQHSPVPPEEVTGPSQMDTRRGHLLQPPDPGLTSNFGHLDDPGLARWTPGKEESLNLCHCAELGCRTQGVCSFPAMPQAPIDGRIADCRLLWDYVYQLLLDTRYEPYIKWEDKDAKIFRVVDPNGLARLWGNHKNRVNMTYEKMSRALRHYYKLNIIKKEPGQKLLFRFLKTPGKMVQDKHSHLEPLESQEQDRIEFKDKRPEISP
# Summary of the method: as §1
# [16] = target: T11, ELF5 (Homo sapiens, UniProt Q9UKW6-2 1-255); settings: protein: recombinant; tags: N-terminal GST; dsDNA, one strand shown
# T11 sequence: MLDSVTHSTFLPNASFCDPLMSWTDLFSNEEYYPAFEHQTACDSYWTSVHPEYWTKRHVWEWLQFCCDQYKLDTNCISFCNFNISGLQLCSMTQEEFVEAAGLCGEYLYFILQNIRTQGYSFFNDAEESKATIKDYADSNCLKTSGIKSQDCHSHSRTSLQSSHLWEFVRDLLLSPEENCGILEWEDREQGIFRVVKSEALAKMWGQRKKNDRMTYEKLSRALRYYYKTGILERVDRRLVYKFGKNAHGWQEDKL
# Summary of the method: as §1
# [17] = target: T12, ETV3 (Homo sapiens, UniProt P41162-2 1-143); settings: protein: recombinant; tags: N-terminal GST; dsDNA, one strand shown
# T12 sequence: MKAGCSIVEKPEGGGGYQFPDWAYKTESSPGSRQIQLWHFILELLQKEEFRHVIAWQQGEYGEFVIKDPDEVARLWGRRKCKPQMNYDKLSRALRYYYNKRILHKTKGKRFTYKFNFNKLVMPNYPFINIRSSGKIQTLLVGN
# Summary of the method: as §1
# [18] = target: ETV6 (Homo sapiens, UniProt P41212 1-452); settings: protein: recombinant; tags: N-terminal GST; dsDNA, one strand shown
# Summary of the method: as §1
# Sequence of ETV5 (P41161 whole entry): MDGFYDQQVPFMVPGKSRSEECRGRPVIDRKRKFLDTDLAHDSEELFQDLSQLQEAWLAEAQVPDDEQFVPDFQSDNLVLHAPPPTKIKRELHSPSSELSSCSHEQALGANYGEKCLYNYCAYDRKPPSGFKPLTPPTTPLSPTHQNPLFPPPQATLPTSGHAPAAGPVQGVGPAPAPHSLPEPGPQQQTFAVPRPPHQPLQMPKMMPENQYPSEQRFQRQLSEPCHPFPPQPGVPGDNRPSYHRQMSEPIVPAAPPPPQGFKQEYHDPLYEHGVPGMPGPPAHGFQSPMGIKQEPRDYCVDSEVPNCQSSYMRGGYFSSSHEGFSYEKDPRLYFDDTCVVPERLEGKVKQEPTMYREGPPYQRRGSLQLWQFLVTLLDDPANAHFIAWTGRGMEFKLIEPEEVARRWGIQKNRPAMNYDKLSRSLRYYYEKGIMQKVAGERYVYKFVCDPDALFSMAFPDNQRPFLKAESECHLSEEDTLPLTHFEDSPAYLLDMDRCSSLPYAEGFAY
# Sequence of HSF1 (Q00613 whole entry): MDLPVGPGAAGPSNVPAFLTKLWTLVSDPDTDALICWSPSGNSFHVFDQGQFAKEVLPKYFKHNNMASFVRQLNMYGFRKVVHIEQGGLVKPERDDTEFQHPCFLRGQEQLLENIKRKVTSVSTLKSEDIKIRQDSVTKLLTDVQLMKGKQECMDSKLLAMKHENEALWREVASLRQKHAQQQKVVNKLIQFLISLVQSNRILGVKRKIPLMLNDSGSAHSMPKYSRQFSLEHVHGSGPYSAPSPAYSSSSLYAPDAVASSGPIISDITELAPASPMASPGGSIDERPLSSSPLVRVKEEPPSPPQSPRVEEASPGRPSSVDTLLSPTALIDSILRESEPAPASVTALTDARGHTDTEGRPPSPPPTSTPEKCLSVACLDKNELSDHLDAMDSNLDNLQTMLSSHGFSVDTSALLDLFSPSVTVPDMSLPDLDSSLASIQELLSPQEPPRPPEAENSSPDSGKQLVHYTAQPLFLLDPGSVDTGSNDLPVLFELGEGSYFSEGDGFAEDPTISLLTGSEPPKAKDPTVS
# Sequence of CRX (O43186 whole entry): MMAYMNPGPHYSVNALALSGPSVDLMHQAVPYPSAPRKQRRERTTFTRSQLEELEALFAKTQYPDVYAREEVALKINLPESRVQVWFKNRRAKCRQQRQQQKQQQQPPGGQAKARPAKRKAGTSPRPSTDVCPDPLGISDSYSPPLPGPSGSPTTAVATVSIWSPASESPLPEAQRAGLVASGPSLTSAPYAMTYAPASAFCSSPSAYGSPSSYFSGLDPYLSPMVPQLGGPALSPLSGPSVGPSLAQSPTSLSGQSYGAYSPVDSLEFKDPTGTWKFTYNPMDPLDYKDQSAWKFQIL
# Sequence of ELF4 (Q99607 whole entry): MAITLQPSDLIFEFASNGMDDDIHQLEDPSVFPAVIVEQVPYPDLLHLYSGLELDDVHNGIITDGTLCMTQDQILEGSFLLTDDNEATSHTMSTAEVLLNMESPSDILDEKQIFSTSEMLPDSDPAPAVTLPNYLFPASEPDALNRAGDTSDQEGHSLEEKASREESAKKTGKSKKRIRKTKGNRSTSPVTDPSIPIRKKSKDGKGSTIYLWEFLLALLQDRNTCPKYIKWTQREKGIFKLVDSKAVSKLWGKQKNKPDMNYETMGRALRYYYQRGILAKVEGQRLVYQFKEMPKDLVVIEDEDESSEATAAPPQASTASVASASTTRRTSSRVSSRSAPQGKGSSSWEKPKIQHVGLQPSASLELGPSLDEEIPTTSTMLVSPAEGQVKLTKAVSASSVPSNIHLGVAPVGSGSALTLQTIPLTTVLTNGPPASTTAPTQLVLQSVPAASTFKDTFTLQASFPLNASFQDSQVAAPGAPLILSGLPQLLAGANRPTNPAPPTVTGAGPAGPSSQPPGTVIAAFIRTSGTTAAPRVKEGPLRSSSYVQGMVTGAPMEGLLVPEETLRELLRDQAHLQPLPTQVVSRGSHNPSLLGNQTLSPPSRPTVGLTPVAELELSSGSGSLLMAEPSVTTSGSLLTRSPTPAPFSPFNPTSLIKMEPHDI
# Sequence of ETV1 (P50549 whole entry): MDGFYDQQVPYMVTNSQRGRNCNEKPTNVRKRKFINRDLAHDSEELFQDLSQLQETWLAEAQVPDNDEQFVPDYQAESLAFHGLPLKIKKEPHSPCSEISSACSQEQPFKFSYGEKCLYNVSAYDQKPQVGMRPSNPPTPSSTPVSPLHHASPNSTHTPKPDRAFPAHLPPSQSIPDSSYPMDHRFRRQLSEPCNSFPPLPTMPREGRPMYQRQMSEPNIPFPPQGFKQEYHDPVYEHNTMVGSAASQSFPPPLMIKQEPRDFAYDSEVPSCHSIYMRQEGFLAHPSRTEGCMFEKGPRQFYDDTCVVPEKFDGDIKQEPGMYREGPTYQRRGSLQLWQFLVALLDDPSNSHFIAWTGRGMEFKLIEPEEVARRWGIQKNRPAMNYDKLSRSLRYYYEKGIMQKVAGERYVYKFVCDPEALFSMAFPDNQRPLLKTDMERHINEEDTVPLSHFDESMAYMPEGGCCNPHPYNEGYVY
# Sequence of ETV6 (P41212 whole entry): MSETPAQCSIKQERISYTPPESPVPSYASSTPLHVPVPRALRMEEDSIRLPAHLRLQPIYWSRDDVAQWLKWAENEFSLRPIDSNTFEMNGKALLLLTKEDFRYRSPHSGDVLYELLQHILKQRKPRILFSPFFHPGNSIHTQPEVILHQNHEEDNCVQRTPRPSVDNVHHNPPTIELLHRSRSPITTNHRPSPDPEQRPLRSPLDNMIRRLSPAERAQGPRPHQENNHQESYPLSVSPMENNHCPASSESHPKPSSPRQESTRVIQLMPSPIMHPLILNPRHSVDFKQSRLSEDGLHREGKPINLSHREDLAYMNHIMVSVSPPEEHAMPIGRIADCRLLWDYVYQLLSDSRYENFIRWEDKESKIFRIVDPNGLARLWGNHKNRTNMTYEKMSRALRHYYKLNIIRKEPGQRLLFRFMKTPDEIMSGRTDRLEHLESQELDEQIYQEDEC
sequence,measurement,setting,value
CTCTTG,binding signal,[1],"1.34 fold enrichment (6-mer frequency, TF over GST control)"
same,binding signal,[2],"1.41 fold enrichment (6-mer frequency, TF over GST control)"
same,binding signal,[3],"1.24 fold enrichment (6-mer frequency, TF over GST control)"
same,binding signal,[4],"1.35 fold enrichment (6-mer frequency, TF over GST control)"
same,binding signal,[5],"1.42 fold enrichment (6-mer frequency, TF over GST control)"
same,binding signal,[6],"1.52 fold enrichment (6-mer frequency, TF over GST control)"
same,binding signal,[7],"1.36 fold enrichment (6-mer frequency, TF over GST control)"
same,binding signal,[8],"1.22 fold enrichment (6-mer frequency, TF over GST control)"
same,binding signal,[9],"1.21 fold enrichment (6-mer frequency, TF over GST control)"
same,binding signal,[10],"1.41 fold enrichment (6-mer frequency, TF over GST control)"
same,binding signal,[11],"1.53 fold enrichment (6-mer frequency, TF over GST control)"
same,binding signal,[12],"1.42 fold enrichment (6-mer frequency, TF over GST control)"
same,binding signal,[13],"1.23 fold enrichment (6-mer frequency, TF over GST control)"
same,binding signal,[14],"1.26 fold enrichment (6-mer frequency, TF over GST control)"
same,binding signal,[15],"1.27 fold enrichment (6-mer frequency, TF over GST control)"
same,binding signal,[16],"1.43 fold enrichment (6-mer frequency, TF over GST control)"
same,binding signal,[17],"1.35 fold enrichment (6-mer frequency, TF over GST control)"
same,binding signal,[18],"1.2 fold enrichment (6-mer frequency, TF over GST control)"
